Lmaj promast = reduces viability of Leishmania major promastigotes | resazurin fluorescence viability | inhibition, % at 10 µM | 9% of 200,000 active; in the data active = inhibition above about 50%;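 note: promastigotes grown with compound for 44 hours at 28 °C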
Calpain2 inh = blocks pig calpain II enzyme activity. inhibition, % at 16 µM. 0.37% of 220,000 active. purified calpain II, fluorogenic peptide substrate, 30 min. AID 1236;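 active = inhibition above about 50%, limit read from the data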
Cl transport mod = KCC2 (human) Cl- transport modulation; AID 1456; 2.2% of 190,000 active; B-score of Tl+ flux slope (higher = more flux/activation; lower = inhibition) at 10 µM; KCC2 cells, thallium flux FluoZin-2 fluorescence;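 active = thallium flux slope and its plate-corrected score both differing from the plate sample mean at a set confidence after two filtering rounds, in either direction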;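 note: slope of fluorescence scaled to starting intensity during 10 to 20 s after thallium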
WT yeast gro inh = growth inhibition of WT yeast, mitochondrial fusion screen; mitochondrial fusion phenotypic screen, WT strain; inhibition, % at 10 µM; 2.1% of 190,000 active; AID 1362; in the data active = inhibition above about 58%; tested in S. cerevisiae
ROMK mod = modulates human ROMK potassium channel activity; Tet-inducible ROMK, thallium flux fluorescence; actives lie on both sides; B-score at 10 µM; 2% of 130,000 active;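 active = signal ratio slope over the read window, or its plate-corrected B-score, at least 3 SD from the plate mean, either direction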;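 note: B-score of the F/F0 ratio slope over 7 to 12 s after thallium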
Hits are given with their value; i = inactive; nt = no result shown. In the library only some 12% were active in any assay of this set; here they are far more common.

SMILES	Lmaj promast	Calpain2 inh	Cl transport mod	WT yeast gro inh	ROMK mod
CC(=O)Oc1ccc2ccccc2c1C(NC(=O)Cc1ccccc1)c1ccc(Cl)cc1 (stereo not given)	i	i	i	i	nt
CCOc1ccc(/C=C/C(=O)Nc2cccc(C(C)=O)c2)cc1	i	i	i	i	i
CCCn1ncc(CN2CCN(CCc3ccccc3)C(CCO)C2)c1C (stereo not given)	60.0	i	i	i	i
Cc1ccc(-n2nnnc2SCC(=O)N2CCc3ccccc3C2)c(C)c1	i	i	i	61	i
C=CCOC(=O)C1=C(C)NC(SCC(=O)N(CC)CC)=C(C#N)C1c1ccco1 (stereo not given)	81	nt	i	i	i
Cc1nnc(SCC(=O)Nc2sc3c(c2C(=O)c2ccccc2)CCCC3)s1	89.0	i	i	i	nt
COc1cc(/C=N/n2cnnc2)ccc1OS(=O)(=O)c1ccccc1[N+](=O)[O-]	i	59.4	i	i	nt
CC(=O)NCc1ccc(-c2nc3ccccc3s2)cc1	i	i	i	i	i
Cc1cc(S(=O)(=O)Nc2c(C)nc3nc[nH]n3c2=O)ccc1F	i	i	i	i	i
NS(=O)(=O)c1ccc(NC(=O)COC(=O)CCC2CCCCC2)cc1	i	i	i	i	nt
C=CCOC(=O)C1=C(C)NC(SCC(=O)Nc2ccccc2)=C(C#N)C1c1ccco1 (stereo not given)	i	i	i	i	nt
Cc1ccc2cc(C(c3nnnn3C3CCCC3)N(Cc3cccnc3)Cc3ccco3)c(=O)[nH]c2c1 (stereo not given)	i	i	i	i	i
O=c1n(S(=O)(=O)c2cccc3cccnc23)c2ccccc2n1S(=O)(=O)c1cccc2cccnc12	i	i	i	i	i
COc1ccccc1NC(=O)c1ccc(NC(=O)CSc2nnnn2C)cc1	i	i	i	i	nt
O=C1CC(N2CCN(C/C=C/c3ccccc3)CC2)C(=O)N1CCc1ccccc1 (stereo not given)	93	i	nt	i	nt
O=C(Nc1cccc(-c2cn3cccnc3n2)c1)c1cccs1	98.4	i	i	i	nt
Cc1cc(C)nc(/N=C(\N)N(Cc2ccccc2)Cc2ccccc2)n1	89.9	i	i	i	nt
COC(=O)C1C(O)=C(C=Nc2ccc3ccccc3c2)C(=O)CC1(C)C (stereo not given)	i	i	i	i	i
Oc1ccc(/C=C/c2nc(-c3ccccc3O)n(-c3ccccc3)n2)cc1	i	i	i	79	nt
O=C(O)CCC(=O)Nc1ccc(Br)cc1C(=O)c1ccc(Cl)cc1	nt	i	i	nt	nt
NNC(=O)CCn1c2ccccc2c2ccccc21	i	i	i	i	i
CC(C)OCCCNC(=O)C(=O)N/N=C/c1ccc(OCc2ccccc2)cc1	nt	i	i	nt	nt
CC12CCC(c3c1nc1ccccc1[n+]3[O-])C2(C)C (stereo not given)	i	i	i	i	i
S=C1NC[C@H](Cc2cccc3ccccc23)N1CC1CCCCC1	nt	i	i	nt	nt
Cc1cc(C)nc(-n2nc(C)cc2NC(=O)c2cccc(S(=O)(=O)N3CCOCC3)c2)n1	i	i	nt	i	i
SMILES	Lmaj promast	Calpain2 inh	Cl transport mod	WT yeast gro inh	ROMK mod
O=S(=O)(NCc1cc(-c2ccccc2Cl)no1)c1ccc(Cl)cc1	i	i	nt	i	nt
CCc1ccc(C(=O)NC(CCSC)C(=O)OC)cc1 (stereo not given)	i	i	i	i	i
N#C/C=C1/NC(=O)c2ccccc2S1	i	i	19	i	i
Cc1cccc(-n2ncc3c(N4CC(C)CC(C)C4)ncnc32)c1 (stereo not given)	i	i	nt	78	nt
N=C1C(c2ccccc2)=C(O)CN1c1cccc(S(=O)(=O)N2CCCCC2)c1	nt	i	i	nt	nt
O=c1c2ccccc2nc2n1CC/C2=C/N1CCN(c2cccc(C(F)(F)F)c2)CC1	55	i	i	i	i
C=CCN(CC=C)CC(O)CN(c1cc([N+](=O)[O-])ccc1OC)S(=O)(=O)c1ccccc1 (stereo not given)	64	i	i	i	nt
COC(=O)c1cccc(Nc2cc(C)nc(-c3ccccc3O)n2)c1	67	i	nt	i	i
CN1C(=O)S/C(=C/c2ccccc2OCc2ccc(C(=O)O)cc2)C1=O	i	i	-4.28	i	-2.7
Cc1ccc(C(=O)N/C(=C\c2ccc(-c3cccc([N+](=O)[O-])c3)o2)C(=O)NC(C)(C)C)cc1	i	i	i	i	nt
O=C(Oc1ccc2c(-c3ccccc3)cc(=O)oc2c1)C1CCCCC1	i	56	i	i	nt
CCCn1c(N/N=C(C)\C=C\c2ccccc2)nc2c1c(=O)[nH]c(=O)n2C	i	i	i	i	i

High-throughput results (PubChem BioAssay)
